Measured values published in PubChem BioAssay AID720518 (National Center for Advancing Translational Sciences (NCATS), 2013).
Results filed as inconclusive are left out. Values without a mark were called inactive. Calls of active or inactive are those of the source. Calls come from the whole dose curve.

Experiment: qHTS for Inhibitors of Cell Surface uPA Generation: Wild-type Protective Antigen (WT-PrAg) Counterscreen for Cherry-picked Compounds; for activity (protection): 0% is about no effect
Conditions: cells, WT protective antigen toxicity counterscreen; series mostly up to 115 µM; activity (protection): at the top concentration
Potency is the fitted concentration of half-maximal effect.

Row | SMILES | activity (protection) [%] | Potency
1 | Cc1ccc(S(=O)(=O)Nc2nc(C)cc(N/N=C/c3ccc(O)cc3)n2)cc1 | -1.92 | 
2 | O=C(c1cc([N+](=O)[O-])cc([N+](=O)[O-])c1)N(c1ccccn1)c1ccccn1 | -0.695 | 
3 | O=C(NCC1CCCO1)c1ccc(NC(=O)c2ccc([N+](=O)[O-])cc2)cc1 (stereo not given) | -0.124 | 
4 | COc1ccc2nc3c(cc2c1)c(NC(=O)C1CCCO1)nn3CC(C)C (stereo not given) | 1.84 | 
5 | Cc1cc(C)nc(NC(=O)CSc2nccc(C)n2)n1 | -1.49 | 
6 | CCc1ccc(NC(=O)Cn2cnc([N+](=O)[O-])c2)cc1 | -0.969 | 
7 | COc1ccc(C(=O)NC(=S)Nc2ccc(NC(=O)c3ccco3)cc2)cc1[N+](=O)[O-] | -0.262 | 
8 | C=CCn1c(SCCN2C(=O)c3ccccc3C2=O)nc2scc(-c3ccc(F)cc3)c2c1=O | 4.05 | 
9 | COCCN1C(=O)C(=O)/C(=C(/O)c2ccc(S(=O)(=O)N3CCOCC3)cc2)C1c1cccc([N+](=O)[O-])c1 (stereo not given) | -1.23 | 
10 | CCOC(=O)C1(CC2CCCCO2)CCN(Cc2nccn2-c2cccc(C)c2)CC1 (stereo not given) | -2.03 | 
11 | Cc1ccccc1C(=O)NCC(=O)Nc1ccc(C)c(S(=O)(=O)N2CCCCCC2)c1 | -2.13 | 
12 | Cc1ccc(NS(=O)(=O)c2c(C)nc3sccn3c2=O)c(C)c1 | -0.69 | 
13 | CC(C)(C)n1ncc2c(=O)n(Cc3ccc(Cl)cc3)cnc21 | -2.17 | 
14 | COc1ccc(C(=O)NNC(=O)Cc2ccc(Cl)cc2)cc1 | 1.34 | 
15 | CCOc1ccc(NS(=O)(=O)c2coc(C(N)=O)c2)cc1 | -0.713 | 
16 | COc1ccc(C2=NS(=O)(=O)N(C)C(C(=O)NCc3ccccn3)=C2)cc1 | -1.14 | 
17 | O=C(Cc1ccccc1)Nc1ccc(NC(=O)c2ccccc2)c(Cl)c1 | -1.13 | 
18 | CCn1nc(NS(=O)(=O)c2ccccc2)c2cc3cc(C)ccc3nc21 | -1.97 | 
19 | O=C(O)CSc1nnc(COc2ccccc2)n1-c1ccccc1 | -0.315 | 
20 | CCOC(=O)C1CCN(C(=O)COC(=O)c2c(C)c(CC)nc3ccccc23)CC1 | -1.84 | 

Row | SMILES | activity (protection) [%] | Potency
21 | CC(C)C(=O)Nc1nnc(SCc2cccc(F)c2)s1 | -0.515 | 
22 | COc1ccc(N2CCN(S(=O)(=O)c3ccc4c(c3)NC(=O)CS4)CC2)cc1 | -0.171 | 
23 | O=C(NCCCN1CCCC1=O)c1cccc(Oc2ccccc2)c1 | 0.0118 | 
24 | COc1cc(C2NC(=O)NC(C)=C2C(=O)OCC2CCCCC2)ccc1O (stereo not given) | -0.334 | 
25 | Cc1nn2c(=O)cc(CSc3nc4ccccc4[nH]3)nc2s1 | 0.787 | 
26 | CSc1ccccc1OCc1cc(C(=O)NCCCn2nc(C)cc2C)no1 | -1.8 | 
27 | O=C(N/N=C/c1cccnc1)c1ccccc1[N+](=O)[O-] | -1.19 | 
28 | CCOC(=O)C1CCCN(CC(=O)Nc2ccc(C(=O)Nc3ccccc3OC)cc2)C1 (stereo not given) | 2.21 | 
29 | Cc1nc(C(=O)N2CCC(n3nccc3NC(=O)Nc3ccccc3Cl)CC2)cs1 | -1.86 | 
30 | O=C(CN1C(=O)CSCC1=O)NCc1ccc(F)cc1 | 0.538 | 
31 | COC(=O)c1ccccc1NC(=O)Nc1nnc(N2CCCCC2C)s1 (stereo not given) |  | 58.5 µM (active)
32 | Cc1nnc2ccc(-c3ccc(NS(=O)(=O)c4ccc(Cl)s4)cc3)nn12 | -1.61 | 
33 | CCCOc1ccc(CC2CCC(=O)NC2=O)cc1 (stereo not given) | -1.67 | 
34 | COc1ccccc1C(=O)NCc1ccccc1 | -0.863 | 
35 | CCOCCOc1cc(NCc2ccccc2)c2ncn(C(C)C)c2c1 | -2.32 | 
36 | COc1cccc(NC(=O)c2nnn(CC(=O)Nc3cc(C)cc(C)c3)c2N)c1 | 1.77 | 
37 | Cc1ccc(Nc2nc(Cl)c(C=O)s2)cc1 | -2.07 | 
38 | N#Cc1ccccc1Sc1ccccc1C(=O)Nc1ccc(Br)cc1 | -1.71 | 
39 | NC(=O)CC(NC(=O)Cc1cccc2ccccc12)c1ccc(N2CCN(c3ccc(F)cc3)CC2)c([N+](=O)[O-])c1 (stereo not given) | -0.604 | 
40 | Cc1cccc(-c2nc(CS(=O)CC(=O)NCc3cccs3)c(C)o2)c1 (stereo not given) | -1.45 | 
